# In all, about 300,000 compounds went through this assay and about 37,000 (12%) were called active. The list comes from a sample in which actives are over-represented; it also holds similar structures and randomly drawn compounds. A number with no mark means an inactive call. No stated cut-off is given here; in the data, active means max response mostly above about 13% (no sharp cut-off); inactive means mostly below about 14%.
# Assay: Cycloheximide Counterscreen for Small Molecule Inhibitors of Shiga Toxin; further: read at 38.3 µM for the half of the compounds with a filed dose; 0% is about no effect
# Conditions: cell reporter, cycloheximide protein synthesis inhibition counterscreen; stronger effect = higher value
row,SMILES,max response
1,CC(=O)CC(c1ccccc1)C1C(=O)Oc2ccccc2C1=O (centres undefined),-3.15%
2,CCn1c(CC(=O)Nc2ccccc2)nnc1SCC(=O)N1CCOCC1,-2.97%
3,Cc1ccc(Nc2nc(-c3ccc(O)cc3O)cs2)nc1,50.9% (active)
4,O=C(Nc1ccnc(-c2ccncc2)n1)c1cccs1,-2.6%
5,CCC(=O)Nc1cccc(C2=NOC3(C2)C[C@@H](C(N)=O)N(C(=O)c2cc([N+](=O)[O-])cc([N+](=O)[O-])c2C)C3)c1 (some centres undefined),3.34%
6,COc1ccc(S(=O)(=O)NCCc2c[nH]c3ccccc23)cc1OC,2.61%
7,O=S(=O)(Nc1ccc(OC(F)(F)F)cc1)c1cccc2nonc12,-2.47%
8,CC(C)OCCCNC(=O)CN1C(=O)/C(=C/c2ccccc2F)Oc2ccccc21,-1.24%
9,COC(=O)c1c(CCl)noc1C(=O)NC(C)C,-0.666%
10,CC(=O)c1ccc(OCCN2CCOCC2)cc1,3.75%
11,Brc1ccc(-c2csc(N/N=C/c3ccc4c(c3)OCO4)n2)cc1,17.6%
12,CCC(C)NC(=O)CSC1=Nc2ccccc2C2=NC(CCC(=O)NCc3ccco3)C(=O)N12 (centres undefined),0.985%
13,Cc1cccc(N=C2NN=C(c3c[nH]c4ccccc34)CS2)c1,25.2% (active)
14,COc1ccc(NC(=O)c2ccc(OC)cc2)cc1,45.1% (active)
15,Oc1ccccc1CN1CCN(C(c2ccccc2)c2ccccc2)CC1,2.23%
16,COc1ccc(/C=C(/NC(=O)c2ccco2)C(=O)Nc2ccc(C(C)=O)cc2)cc1,2.87%
17,O=C(CCS(=O)(=O)c1ccc2c(c1)NC(=O)CS2)NCc1ccccc1Cl,-3.16%
18,CCN(CC)S(=O)(=O)c1ccc(N2CCCC2)c(NS(=O)(=O)c2cccs2)c1,-6.15%
19,CC(=O)n1cc([C@H]2C=C(C(=O)N3CCOCC3)O[C@@H](OCc3ccc(CO)cc3)C2)c2ccccc21,-0.396%
20,O=C(NCCCc1ccccc1)C(=O)c1c[nH]c2ccccc12,14.7% (active)
21,CCOc1ccc2nc(N(CCCN(C)C)C(=O)c3ccc(C(=O)c4ccccc4)cc3)sc2c1,-2.35%
22,CCNC(=O)c1sccc1-n1cccc1,2.68%
23,CC(C)(C)Nc1c(N)c(=O)oc2ccccc12,-1.31%
24,C=CCn1c(SCC(=O)NCC2CCCO2)nc2sc(C)c(C)c2c1=O (centres undefined),-2.05%

row,SMILES,max response
1,C/C(=C\C(=O)c1cccnc1)Nc1ccc(C)c(C)c1,29% (active)
2,COc1cc2c(cc1OC)CN(C(=O)c1cc(S(=O)(=O)N3CCCCC3)ccc1Cl)CC2,11.1%
3,COc1ccc(C2Nc3ccccc3C(=O)N2c2ccc(Cl)cc2)cc1Cn1cc([N+](=O)[O-])cn1 (centres undefined),46.2% (active)
4,C=C1/C(=C\C=C2\CCCC3(C)C2CCC3C(C)/C=C/C(O)C2CC2)CC(O)CC1O (centres undefined),-6.77%
5,CCCCOC(=O)c1ccc(NC(c2ccc(C)cc2)P(=O)(OC)OC)cc1 (centres undefined),-2.29%
6,Cc1ccc(/C=N/NC(=O)CSc2nc3ccccc3o2)cc1,38.7% (active)
7,CC1(C)C2CCC1(CS(=O)(=O)NCCc1c[nH]c3ccccc13)C(=O)C2 (centres undefined),-4.31%
8,CCC(=O)Nc1sc(C(=O)Nc2ccccc2)c(C)c1C(=O)OC,6.77%
9,CCOC(=O)/C(C#N)=C/c1ccc(N2CCN(Cc3ccccc3)CC2)cc1,10.2% (active)
10,CCOc1ccc(CCNC(=O)Nc2ccccc2)cc1OCC,6.01%
11,COC(=O)c1cccc(N2C(=O)C3C4C=CC(CC4)C3C2=O)c1 (centres undefined),-3.45%
12,CCOc1ccc(Br)cc1CSC(=N)N,-0.921%
13,COC(=O)c1ccc(C2C3=C(Nc4nnnn42)c2ccccc2OC3)cc1 (centres undefined),17.4% (active)
14,CC(C)=C(NC(=O)c1ccco1)C(=O)NCCc1nc2ccccc2[nH]1,-2.53%
15,Cc1ccc(OCC(=O)Nc2ccc(S(=O)(=O)Nc3ccccn3)cc2)cc1,1.04%
16,CCCS(=O)(=O)Nc1ccc(-c2cn3c(n2)SCC3)cc1,1.28%
17,Cc1cc(CO)nn1-c1ccc([N+](=O)[O-])cc1,-1.2%
18,CC(=O)Oc1cccc(N2C(=O)C3CC=C(Cl)CC3C2=O)c1 (centres undefined),-3.93%
19,Cc1ccc(C2C3=C(Nc4[nH]n(-c5ccccc5)c(=O)c42)c2ccccc2C3=O)cc1 (centres undefined),-3.8%
20,O=C(Nc1cccc(OC(=O)N2CCCCC2)c1)N1CCOCC1,5.17%
21,Cc1ccc(C)c(C(C)NC(=O)C2CCCO2)c1 (centres undefined),-2.44%
22,CCN(C(=O)c1ccc(Br)cc1)c1ccccc1,-3.18%
23,Cc1cc(/C=N/n2cnnc2)c(C)n1-c1cccc(C(=O)O)c1,4.01%
24,Cc1ccc(C2CC(c3cccc(NS(C)(=O)=O)c3)=NN2S(C)(=O)=O)cc1 (centres undefined),45.1% (active)

row,SMILES,max response
1,Cc1cc(NC(=O)CSc2nnc(-c3ccc(Cl)s3)o2)no1,5.82%
2,O=c1o[nH]c(-c2ccccc2)c1N=Nc1c(F)cccc1Cl,6.23%
3,COc1ccc2c(c1)CCc1c(C(=O)N3CCCC3)noc1-2,36.2% (active)
4,CCN(CC)CCCNC(=S)N(CCO)Cc1cc2cc3c(cc2[nH]c1=O)OCO3,-1.33%
5,COCC(C)NC(=O)c1ccc(-n2nc(C(F)(F)F)cc2-c2cccs2)cc1 (centres undefined),1.01%
6,O=C(c1cc(C(=O)N2CCN(c3ccc(F)cc3)CC2)cc([N+](=O)[O-])c1)N1CCN(c2ccc(F)cc2)CC1,1.24%
7,CC(=O)Nc1ccc(S(=O)(=O)Oc2ccc(Br)cc2C(=S)N2CCOCC2)cc1,-3.27%
8,Cc1cccc(CSc2nc3c(c(=O)n2C)SCC3)c1,8.73%
9,COc1cc(C(O)c2nc3ccccc3n2C)cc(OC)c1OC (centres undefined),0.887%
10,COc1ccc(C(=O)N/N=C2\CCS(=O)(=O)c3ccc(F)cc32)cc1OC,-4.85%
11,COc1ccccc1C(=O)Nc1ccnn1C1CCN(Cc2cnn(C)c2)CC1,0.446%
12,CCSc1nc(C)c(CCOc2cccc(C)c2)c(=O)[nH]1,1.14%
13,C/C(=N/Nc1nc(-c2ccccc2)c(CC(=O)O)s1)c1ccccc1,35% (active)
14,Cc1cccc(COc2ccccc2/C=N/Nc2ccc([N+](=O)[O-])cc2)c1,-0.989%
15,Cn1cc[n+](C)c1COc1ccc(C=O)cc1,1.36%
16,CCSc1nnc(NC(=O)c2ccc(C)cc2)s1,32.4% (active)
17,O=C(CNC(=O)c1cccnc1)N/N=C/c1cccnc1,-3.21%
18,COc1cc2ccccc2cc1C(=O)Nc1nc(C)c(C(C)=O)s1,33.8% (active)
19,O=C(Nc1ccc(S(=O)(=O)N2CCCC2)cc1Cl)C1=COCCO1,-1.75%
20,COc1ccc(-c2noc(COc3ccc(Cl)c(C)c3)n2)cc1,8.61%
21,Cc1cc2c(cc1C)[n+](C)cn2CC(O)COCC1CC=CCC1 (centres undefined),-1.8%
22,COC(c1ccccc1)c1nnc(CCC(=O)N2CCN(CCOc3ccccc3)CC2)o1 (centres undefined),-3.13%
23,O=C(CSc1nnc(-c2ccccc2O)o1)NC1CCCCC1,-5.38%
24,CCCCNC(=O)CSc1nnc(-c2ccco2)n1C,1.17%

row,SMILES,max response
1,Nc1ccc(C(=O)Nc2ccccc2N)cc1,5.95%
2,CCN(CC)CCN(C(=O)c1cc(Cl)sc1Cl)c1nc2cc3c(cc2s1)OCO3,11.7%
3,CCN(CCn1cccn1)Cc1nc(-c2ccc(C(=O)OC)cc2)no1,-4.94%
4,CC(=O)N(Cc1cc(=O)[nH]c2ccccc12)c1ccc(C)cc1C,-0.991%
5,CCc1cc(C(N)=O)c(NC(=O)c2ccc(OC)cc2)s1,19.3% (active)
6,O=C(CCC1CCCC1)N=C1SC2CS(=O)(=O)CC2N1Cc1ccccc1 (centres undefined),0.661%
7,COc1ccc2oc(=O)cc(CN3CCOCC3)c2c1,-3.2%
8,COc1cccc(N(CC(=O)N2CCc3ccccc3C2)S(C)(=O)=O)c1,-1.63%
9,COc1ccc(-c2cc(=O)c3c(O)cc(O[C@@H]4O[C@H](CO[C@@H]5O[C@@H](C)[C@H](O)[C@@H](O)[C@H]5O)[C@@H](O)[C@H](O)[C@H]4O)cc3o2)cc1O,-0.55%
10,S=C(NNC(=S)NC1CC2CCC1C2)NC1CC2C=CC1C2 (centres undefined),4.61%
11,Cc1ccc(N2C(=O)C3C(c4ccccc4)(C2=O)C3(c2ccccc2)c2ccccc2)cc1 (centres undefined),-4.14%
12,Cc1ccc(C(=O)Nc2nnc(-c3ccncc3)s2)o1,0.697%
13,COc1ccc(CC(NC(C)=O)C(=O)NC2CCN(C(=O)c3ccc(Cl)cc3)CC2)cc1 (centres undefined),-8.8%
14,Cc1ccc(NC(=O)Nc2ccc3oc(C)nc3c2)cc1,53.3% (active)
15,CCN(CC)c1ccc(C(=O)Nn2c(C)nc3ccccc3c2=O)cc1,-2.07%
16,Cc1cc(-n2nc(C)cc2C)n2nc(C)c(-c3ccccc3)c2n1,-1.22%
17,O=C(CCn1c(=S)[nH]c2cc3c(cc2c1=O)OCO3)NCc1ccc(Cl)cc1,12.5%
18,COc1cccc(Nc2nc(N)c([N+](=O)[O-])c(NCc3ccco3)n2)c1,19.4% (active)
19,O=C(Nc1cccc(Cl)c1)C1CCCN(c2cnccn2)C1 (centres undefined),5.49%
20,Cc1ccc(/C(N)=N/OC(=O)COc2ccc(Cl)c(C)c2)cc1,-3.46%
21,C[C@@H](O)[C@@H]1NC(=O)[C@H](CCCCN)NC(=O)[C@H](Cc2c[nH]c3ccccc23)NC(=O)[C@H](Cc2ccccc2)NC(=O)[C@H](Cc2ccccc2)NC(=O)[C@H](CC(N)=O)NC(=O)[C@H](CCCCN)NC(=O)[C@@H](NC(=O)[C@@H]2CCCN2)CSSC[C@@H](C(=O)N[C@@H](CCCCN)C(=O)O)NC(=O)[C@H](CO)NC(=O)[C@H](CO)NC(=O)[C@H](Cc2ccccc2)NC1=O,-1.5%
22,Cn1cc([N+](=O)[O-])c(C(=O)Nc2cnn(Cc3ccc(F)cc3)c2)n1,9.36%

# Reference: PubChem BioAssay AID2314 (National Center for Advancing Translational Sciences (NCATS), 2010)
